The target in assay [1] is Estrogen-related receptor gamma (Homo sapiens) (UniProt P62508). As to the kind of experiment: ATG_ERRg_TRANS: Attagene TRANS-FACTORIAL HepG2 Assay for human Estrogen-Related Receptor gamma (ERRg) (AID 2282977; active means hit-call score of the fitted dose curve at least 0.9, where 1 is the maximum;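 further: hits increase reporter signal over DMSO so potencies reflect activators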). Conditions: HepG2 Attagene TRANS reporter, ERRg transactivation. In outline: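 Induction of reporter transcripts through a chimeric NR-Gal4 protein is quantified in transfected human HepG2 liver cells after 24 h chemical exposure, using RT-PCR with capillary electrophoresis detection and DMSO as baseline.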
Sequence of Estrogen-related receptor gamma (Homo sapiens) (P62508 whole entry, looked up, the tested form may be a part): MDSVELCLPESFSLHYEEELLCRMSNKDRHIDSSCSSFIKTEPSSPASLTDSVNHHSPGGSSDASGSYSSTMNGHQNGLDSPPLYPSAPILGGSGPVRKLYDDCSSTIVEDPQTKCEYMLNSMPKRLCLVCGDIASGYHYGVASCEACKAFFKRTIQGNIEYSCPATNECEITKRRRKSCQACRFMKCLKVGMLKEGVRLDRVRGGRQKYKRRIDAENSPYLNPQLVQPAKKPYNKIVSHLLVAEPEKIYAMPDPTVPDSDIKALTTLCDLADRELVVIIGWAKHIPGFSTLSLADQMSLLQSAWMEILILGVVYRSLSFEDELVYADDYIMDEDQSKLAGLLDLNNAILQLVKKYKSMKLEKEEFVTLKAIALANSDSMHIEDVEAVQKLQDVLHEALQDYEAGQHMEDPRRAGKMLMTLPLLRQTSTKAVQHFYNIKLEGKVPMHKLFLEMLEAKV

Assay [2] concerns the target Glucocorticoid receptor (Homo sapiens) (UniProt P04150). Put plainly: ATG_GR_TRANS: Attagene TRANS-FACTORIAL HepG2 Assay for human Glucocorticoid Receptor (GR) (AID 2282978; active means hit-call score of the fitted dose curve at least 0.9, where 1 is the maximum;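 further: activators score as hits since higher reporter transcript over DMSO is fitted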). Conditions: HepG2 Attagene TRANS GR reporter, mRNA transcription. The essentials:
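HepG2 cells transiently transfected with multiplexed reporter units in which chimeric NR-GAL4 proteins drive GAL4-UAS reporters; 24 h compound exposure. Reporter mRNA measured by RT-PCR, 6-FAM labelling, HpaI digestion and capillary electrophoresis; gain-of-signal fitted versus DMSO.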

The target in assay [3] is Bile acid receptor (Homo sapiens) (UniProt Q96RI1). As to the kind of experiment: ATG_FXR_TRANS: Attagene TRANS-FACTORIAL HepG2 Assay for Farnesoid X Receptor (FXR) (AID 2282979; active means hit-call score of the fitted dose curve at least 0.9, where 1 is the maximum;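 further: hits raise reporter mRNA above DMSO so AC50 marks FXR activation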). Conditions: HepG2 Attagene TRANS FXR-GAL4 reporter transcription. In outline: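 HepG2 cells were transiently transfected with GAL4-UAS reporters driven by chimeric NR-Gal4 proteins and dosed for 24 h. Reporter mRNA was quantified by RT-PCR, fluorescent labelling, HpaI digestion and capillary electrophoresis, with gain of signal scored versus DMSO.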
Sequence of Bile acid receptor (Homo sapiens) (Q96RI1 whole entry, looked up, the tested form may be a part): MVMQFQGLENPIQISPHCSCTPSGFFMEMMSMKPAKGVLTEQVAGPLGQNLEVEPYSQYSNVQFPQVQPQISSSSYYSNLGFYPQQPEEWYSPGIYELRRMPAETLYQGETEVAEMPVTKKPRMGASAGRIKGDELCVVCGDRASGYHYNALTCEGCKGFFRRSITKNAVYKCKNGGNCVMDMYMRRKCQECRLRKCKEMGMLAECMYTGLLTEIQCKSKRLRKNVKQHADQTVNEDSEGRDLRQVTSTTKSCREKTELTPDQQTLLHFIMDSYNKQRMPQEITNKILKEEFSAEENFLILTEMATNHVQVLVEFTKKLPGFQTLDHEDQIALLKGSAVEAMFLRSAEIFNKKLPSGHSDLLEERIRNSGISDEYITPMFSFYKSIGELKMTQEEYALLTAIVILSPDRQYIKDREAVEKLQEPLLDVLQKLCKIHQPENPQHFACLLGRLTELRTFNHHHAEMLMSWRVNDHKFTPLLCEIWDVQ

Assay [4] addresses Oxysterols receptor LXR-beta (Homo sapiens) (UniProt P55055). Put plainly: ATG_LXRb_TRANS: Attagene TRANS-FACTORIAL HepG2 Assay for human Liver X Receptor beta (LXRb) (AID 2282981; active means hit-call score of the fitted dose curve at least 0.9, where 1 is the maximum). Conditions: HepG2 Attagene TRANS GAL4-LXRb reporter, mRNA. The essentials:
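Measures induction of a Gal4-driven reporter transcript in HepG2 cells expressing an exogenous LXRb-Gal4 fusion. Cells are exposed to compound for 24 h before RNA isolation and RT-PCR with capillary electrophoresis detection.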

In assay [5] the target is Transcriptional activator Myb (Homo sapiens) (UniProt P10242). As to the kind of experiment: ATG_Myb_CIS: Attagene CIS-FACTORIAL HepG2 Assay for human Myeloblastosis (Myb) Proto-Oncogene Transcription Factor (AID 2282986). Conditions: HepG2 Attagene CIS-FACTORIAL Myb reporter transcription; actives raise or lower the signal. In outline: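 HepG2 cells were transiently transfected with cis-regulated multiple reporter transcription units reflecting endogenous Myb activity, then exposed to compound for 24 hours. Reporter mRNA was measured by RT-PCR with capillary electrophoresis; bidirectional fitting versus DMSO baseline.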
Sequence of Transcriptional activator Myb (Homo sapiens) (P10242 whole entry, looked up): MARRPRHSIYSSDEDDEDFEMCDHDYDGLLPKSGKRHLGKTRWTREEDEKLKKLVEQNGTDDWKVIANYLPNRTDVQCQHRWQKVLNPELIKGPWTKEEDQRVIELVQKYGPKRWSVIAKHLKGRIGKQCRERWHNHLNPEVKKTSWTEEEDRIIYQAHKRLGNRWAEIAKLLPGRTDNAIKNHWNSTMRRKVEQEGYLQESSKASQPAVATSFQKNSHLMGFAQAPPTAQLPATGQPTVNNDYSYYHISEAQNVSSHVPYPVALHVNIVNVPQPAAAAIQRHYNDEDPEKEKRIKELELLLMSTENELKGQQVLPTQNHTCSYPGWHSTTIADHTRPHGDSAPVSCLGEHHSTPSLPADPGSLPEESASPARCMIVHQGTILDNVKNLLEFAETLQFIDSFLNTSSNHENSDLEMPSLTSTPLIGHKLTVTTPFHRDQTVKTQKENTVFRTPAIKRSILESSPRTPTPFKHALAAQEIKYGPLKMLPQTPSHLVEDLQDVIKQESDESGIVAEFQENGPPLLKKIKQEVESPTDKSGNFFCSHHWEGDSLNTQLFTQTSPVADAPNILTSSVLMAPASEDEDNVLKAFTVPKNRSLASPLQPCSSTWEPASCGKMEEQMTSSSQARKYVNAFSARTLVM

For assay [6], the target named is Nuclear respiratory factor 1 (Homo sapiens) (UniProt Q16656). Put plainly: ATG_NRF1_CIS: Attagene CIS-FACTORIAL HepG2 Assay for human Nuclear Respiratory Factor 1 (NRF1) Orphan Gene (AID 2282987). Conditions: HepG2 NRF1 cis-element reporter, Attagene multiplex; actives raise or lower the signal. In outline:
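HepG2 cells transiently transfected with multiple reporter transcription units under cis-regulatory promoter control, so endogenous transcription-factor activity is read. After 24 h compound exposure, reporter mRNA quantified by RT-PCR, fluorescent labelling, HpaI digestion and capillary electrophoresis; bidirectional fitting versus DMSO.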

Assay [7] can be described thus: ATG_Oct_MLP_CIS: Attagene CIS-FACTORIAL HepG2 Assay for human Octamer-Binding Transcription Factor (Oct) (AID 2282993). Conditions: HepG2 Attagene cis-factorial Oct reporter, mRNA; actives raise or lower the signal. In outline: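 HepG2 cells transiently transfected with cis-promoter-driven multiplexed reporter transcription units, dosed for 24 h. Reporter mRNA quantified by RT-PCR, fluorescent labelling, HpaI digestion and capillary electrophoresis; bidirectional fits versus DMSO baseline.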

For assay [8], the target named is Cellular tumor antigen p53 (Homo sapiens) (UniProt P04637). As to the kind of experiment: ATG_p53_CIS: Attagene CIS-FACTORIAL HepG2 Assay for human p53 Transcription Factor (AID 2282994). Conditions: HepG2 p53 cis-element reporter, Attagene mRNA; actives raise or lower the signal. The essentials:
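Read-out: reporter mRNA by RT-PCR plus capillary electrophoresis with fluorescence detection. Human HepG2 liver cells carried transfected multi-reporter cis-element constructs, dosed 24 h. Gain or loss of signal fitted bidirectionally against DMSO control.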

Assay [9] can be described thus: BSK_3C_TissueFactor: BioMAP Diversity Plus: 3C Assay for Tissue Factor Biomarker Activity (AID 2282997). Conditions: BioMAP 3C HUVEC, tissue factor biomarker readout; actives raise or lower the signal. The essentials:
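Tissue Factor measured by ELISA, 24 h after treatment of primary HUVEC in the BioMAP 3C setting.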

Assay [10] is described as follows: BSK_3C_uPAR: BioMAP Diversity Plus: 3C Assay for Urokinase-type plasminogen activator receptor (uPAR) Biomarker Activity (AID 2282998). Conditions: BioMAP 3C HUVEC, uPAR biomarker ELISA; actives raise or lower the signal. The essentials: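 Human umbilical vein endothelial primary cells were exposed to test chemical for 24 h. Cell-surface uPAR was then quantified by ELISA, and responses were fitted bidirectionally against DMSO as negative control and baseline.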

Assay [11] in a line: BSK_3C_VCAM1: BioMAP Diversity Plus: 3C Assay for Vascular cell adhesion molecule 1 (VCAM1) Biomarker Activity (AID 2282999). Conditions: BioMAP 3C HUVEC, VCAM1 ELISA, cytokine-stimulated; actives raise or lower the signal. The essentials:
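Vascular primary endothelium (human umbilical vein) was exposed to chemicals and assayed 24 h later. VCAM-1 levels came from ELISA, with DMSO serving as baseline for bidirectional fitting.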

Assay [12] can be described thus: ATG_GAL4_TRANS: Attagene TRANS-FACTORIAL HepG2 Assay for GAL4 (Internal Marker) (AID 2282976; active means hit-call score of the fitted dose curve at least 0.9, where 1 is the maximum). Conditions: HepG2 Attagene TRANS GAL4 internal marker reporter. The essentials:
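Background-control readout: GAL4-UAS reporter transcript in transiently transfected HepG2 cells after 24 h compound exposure. Measured by RT-PCR, 6-FAM primer extension, HpaI digest and capillary electrophoresis; gain-of-signal fit versus DMSO.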

The target in assay [13] is Hepatocyte nuclear factor 4-alpha (Homo sapiens) (UniProt P41235). Put plainly: ATG_HNF4a_TRANS: Attagene TRANS-FACTORIAL HepG2 Assay for human Hepatocyte Nuclear Factor 4 alpha (HNF4a) (AID 2282982; active means hit-call score of the fitted dose curve at least 0.9, where 1 is the maximum). Conditions: HepG2 HNF4a transactivation reporter, mRNA readout. The essentials:
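In this trans-factorial format, a chimeric HNF4a-GAL4 fusion drives a GAL4-UAS reporter in transfected HepG2 liver cells. After 24 h treatment, reporter mRNA induction is measured by RT-PCR with capillary electrophoresis, relative to DMSO.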

Assay [14] can be described thus: ATG_M_06_TRANS: Attagene TRANS-FACTORIAL HepG2 Assay for M06 Transcription Factor (Internal Marker) (AID 2282983; active means hit-call score of the fitted dose curve at least 0.9, where 1 is the maximum). Conditions: HepG2 Attagene TRANS M06 internal marker reporter. In outline: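 mRNA levels of a reporter transcript, quantified as FAM fluorescence on capillary electrophoresis, served as readout. HepG2 cells expressing exogenous GAL4-chimera reporter constructs were exposed for 24 h. Gain of signal over DMSO was evaluated.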

The nature of assay [15]: ATG_M_32_TRANS: Attagene TRANS-FACTORIAL HepG2 Assay for M32 Transcription Factor (Internal Marker) (AID 2282984; active means hit-call score of the fitted dose curve at least 0.9, where 1 is the maximum). Conditions: HepG2 Attagene TRANS M32 internal marker reporter. The essentials: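 After 24 h dosing of transfected HepG2 cells, total RNA was reverse-transcribed, reporter sequences PCR-amplified, 6-FAM labelled by primer extension and HpaI-digested before capillary electrophoresis. Signal increase over DMSO was fitted.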

Assay [16] addresses Nuclear receptor subfamily 4 group A member 2 (Homo sapiens) (UniProt P43354). As to the kind of experiment: ATG_NURR1_TRANS: Attagene TRANS-FACTORIAL HepG2 Assay for human Nuclear Receptor Related Protein 1 (NURR1) (AID 2282985; active means hit-call score of the fitted dose curve at least 0.9, where 1 is the maximum). Conditions: HepG2 Attagene TRANS reporter, mRNA readout. In outline:
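Chimeric NR-Gal4 fusion activity measured in HepG2 after 24 h treatment. Reporter transcripts detected by RT-PCR and capillary electrophoresis fluorescence; positive-direction curve fitting against DMSO.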

The nature of assay [17]: ATG_NFI_CIS: Attagene CIS-FACTORIAL HepG2 Assay for human Nuclear Factor I (NFI) (AID 2282989). Conditions: HepG2 cis-regulatory reporter, NFI response element transcription; actives raise or lower the signal. The essentials: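 HepG2 cells transiently transfected with cis-element-driven multiplexed reporter transcription units, dosed for 24 h. Reporter mRNA quantified by RT-PCR, fluorescent labelling, HpaI digestion and capillary electrophoresis; bidirectional fit versus DMSO baseline.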

Assay [18] is described as follows: ATG_NRF2_ARE_CIS: Attagene CIS-FACTORIAL HepG2 Assay for human Nuclear Factor Erythroid 2 Related Factor 2 (NFR2) response to Antioxidant Response Elements (ARE) (AID 2282992). Conditions: HepG2 Attagene ARE/NRF2 reporter, transcription factor activity; actives raise or lower the signal. In outline: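 Readout: reporter mRNA quantified by RT-PCR plus FAM-labelled primer extension, HpaI digestion and capillary electrophoresis, 24 h after dosing transfected HepG2 cells. Gain or loss of signal is fitted bidirectionally against DMSO baseline.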

Assay [19] concerns the target Oxysterols receptor LXR-alpha (Homo sapiens) (UniProt Q13133). As to the kind of experiment: ATG_LXRa_TRANS: Attagene TRANS-FACTORIAL HepG2 Assay for human Liver X Receptor alpha (LXRa) (AID 2282980; active means hit-call score of the fitted dose curve at least 0.9, where 1 is the maximum). Conditions: HepG2 Attagene TRANS reporter, LXRa transactivation. In outline: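 HepG2 cells transiently transfected with GAL4-UAS reporter units for chimeric NR-Gal4 proteins, exposed to chemicals for 24 h. Reporter mRNA quantified by RT-PCR and capillary electrophoresis; gain of signal fitted relative to DMSO.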

The target of assay [20] is Myc proto-oncogene protein (Homo sapiens) (UniProt P01106). Put plainly: ATG_Myc_CIS: Attagene CIS-FACTORIAL HepG2 Assay for human Myelocytomatosis (Myc) Proto-Oncogene Transcription Factor (AID 2282990). Conditions: HepG2, Attagene cis-reporter transcription factor activity; actives raise or lower the signal. The essentials: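 Multiplexed cis-reporter transcription in HepG2 cells after 24 h chemical treatment. Reporter mRNA measured by RT-PCR and capillary electrophoresis fluorescence; activity fitted bidirectionally against DMSO control.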

Records with an inconclusive call do not appear. Where a structure was tested more than once in an assay, its records may differ in their call. Calls of active or inactive are those of the source. How the source made its calls, unless noted: active means hit-call score of the fitted dose curve at least 0.9, where 1 is the maximum; inactive means score below 0.9.

Sequence of Oxysterols receptor LXR-alpha (Homo sapiens) (Q13133 whole entry, looked up, the tested form may be a part): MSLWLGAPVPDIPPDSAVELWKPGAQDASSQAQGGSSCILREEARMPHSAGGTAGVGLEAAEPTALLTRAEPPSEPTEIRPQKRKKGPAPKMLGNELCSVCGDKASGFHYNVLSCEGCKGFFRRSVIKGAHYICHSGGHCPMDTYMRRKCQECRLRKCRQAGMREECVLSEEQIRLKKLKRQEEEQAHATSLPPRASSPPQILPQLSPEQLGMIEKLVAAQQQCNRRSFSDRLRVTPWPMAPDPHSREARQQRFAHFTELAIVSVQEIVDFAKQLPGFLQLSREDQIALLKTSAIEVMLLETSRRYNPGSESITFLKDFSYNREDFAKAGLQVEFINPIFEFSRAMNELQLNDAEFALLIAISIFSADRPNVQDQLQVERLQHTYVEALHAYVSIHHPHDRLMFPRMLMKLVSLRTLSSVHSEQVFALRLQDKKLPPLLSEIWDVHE
Sequence of Glucocorticoid receptor (Homo sapiens) (P04150 whole entry, looked up, the tested form may be a part): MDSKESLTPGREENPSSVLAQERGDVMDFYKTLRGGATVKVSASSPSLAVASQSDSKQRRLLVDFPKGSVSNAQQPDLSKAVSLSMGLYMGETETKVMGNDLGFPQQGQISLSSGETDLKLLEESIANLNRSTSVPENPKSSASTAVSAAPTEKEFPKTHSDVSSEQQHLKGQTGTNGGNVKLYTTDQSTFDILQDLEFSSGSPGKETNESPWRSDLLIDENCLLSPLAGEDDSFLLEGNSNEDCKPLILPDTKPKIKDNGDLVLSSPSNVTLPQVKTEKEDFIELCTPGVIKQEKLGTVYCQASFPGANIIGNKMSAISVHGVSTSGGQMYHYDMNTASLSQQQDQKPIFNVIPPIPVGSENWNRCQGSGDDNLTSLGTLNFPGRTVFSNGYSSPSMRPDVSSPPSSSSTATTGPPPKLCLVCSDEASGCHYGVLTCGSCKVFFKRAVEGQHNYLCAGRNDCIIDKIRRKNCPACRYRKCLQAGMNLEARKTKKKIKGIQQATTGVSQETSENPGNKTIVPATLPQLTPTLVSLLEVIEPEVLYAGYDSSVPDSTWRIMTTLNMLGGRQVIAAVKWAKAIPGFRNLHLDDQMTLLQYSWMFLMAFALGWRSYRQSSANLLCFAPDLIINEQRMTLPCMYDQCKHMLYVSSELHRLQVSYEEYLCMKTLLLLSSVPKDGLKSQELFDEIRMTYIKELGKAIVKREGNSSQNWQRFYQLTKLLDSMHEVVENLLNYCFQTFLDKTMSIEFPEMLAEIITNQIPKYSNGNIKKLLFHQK
Sequence of Nuclear respiratory factor 1 (Homo sapiens) (Q16656 whole entry, looked up): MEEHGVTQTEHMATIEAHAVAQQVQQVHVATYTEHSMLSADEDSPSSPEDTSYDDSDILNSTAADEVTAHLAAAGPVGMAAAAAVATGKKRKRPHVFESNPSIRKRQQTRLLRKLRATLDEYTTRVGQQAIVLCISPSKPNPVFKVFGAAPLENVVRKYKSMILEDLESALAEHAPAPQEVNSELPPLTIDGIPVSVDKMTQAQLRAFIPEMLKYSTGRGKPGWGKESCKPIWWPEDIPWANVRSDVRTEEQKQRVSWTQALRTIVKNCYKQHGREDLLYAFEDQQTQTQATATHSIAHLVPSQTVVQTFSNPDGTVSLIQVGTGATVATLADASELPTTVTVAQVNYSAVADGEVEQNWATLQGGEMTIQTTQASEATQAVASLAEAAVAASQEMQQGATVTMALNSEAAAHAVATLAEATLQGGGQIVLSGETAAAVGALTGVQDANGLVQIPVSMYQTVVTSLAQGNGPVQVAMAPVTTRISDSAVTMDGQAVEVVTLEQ
Sequence of Nuclear receptor subfamily 4 group A member 2 (Homo sapiens) (P43354 whole entry, looked up, the tested form may be a part): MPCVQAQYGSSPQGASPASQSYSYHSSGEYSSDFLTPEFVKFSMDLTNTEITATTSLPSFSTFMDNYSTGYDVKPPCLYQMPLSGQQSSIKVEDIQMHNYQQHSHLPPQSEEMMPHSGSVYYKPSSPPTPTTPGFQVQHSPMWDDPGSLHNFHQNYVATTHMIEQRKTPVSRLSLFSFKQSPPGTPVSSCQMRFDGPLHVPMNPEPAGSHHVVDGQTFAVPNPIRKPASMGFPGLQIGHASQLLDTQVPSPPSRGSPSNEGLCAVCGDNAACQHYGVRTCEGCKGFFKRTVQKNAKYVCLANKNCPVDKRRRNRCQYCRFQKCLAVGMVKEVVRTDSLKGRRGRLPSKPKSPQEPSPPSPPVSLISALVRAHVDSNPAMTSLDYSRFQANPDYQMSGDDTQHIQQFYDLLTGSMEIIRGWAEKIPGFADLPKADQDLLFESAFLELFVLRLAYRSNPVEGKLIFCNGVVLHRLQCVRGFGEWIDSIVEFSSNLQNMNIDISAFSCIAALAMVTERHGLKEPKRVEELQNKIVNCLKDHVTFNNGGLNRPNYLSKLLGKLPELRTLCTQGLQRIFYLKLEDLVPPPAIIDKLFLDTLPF
Sequence of Hepatocyte nuclear factor 4-alpha (Homo sapiens) (P41235 whole entry, looked up, the tested form may be a part): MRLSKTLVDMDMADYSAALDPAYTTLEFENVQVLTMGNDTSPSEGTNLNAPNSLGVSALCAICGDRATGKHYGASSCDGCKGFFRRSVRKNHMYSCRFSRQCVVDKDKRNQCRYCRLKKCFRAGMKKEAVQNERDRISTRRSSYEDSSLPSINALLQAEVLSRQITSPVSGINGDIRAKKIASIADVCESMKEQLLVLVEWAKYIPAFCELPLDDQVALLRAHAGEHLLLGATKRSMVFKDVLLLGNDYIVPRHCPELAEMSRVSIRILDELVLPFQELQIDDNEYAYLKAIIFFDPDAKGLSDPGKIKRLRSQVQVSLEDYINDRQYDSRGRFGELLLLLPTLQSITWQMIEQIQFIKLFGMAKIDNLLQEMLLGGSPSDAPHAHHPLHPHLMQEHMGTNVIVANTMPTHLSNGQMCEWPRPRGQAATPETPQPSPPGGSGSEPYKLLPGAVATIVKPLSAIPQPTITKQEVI
Sequence of Oxysterols receptor LXR-beta (Homo sapiens) (P55055 whole entry, looked up, the tested form may be a part): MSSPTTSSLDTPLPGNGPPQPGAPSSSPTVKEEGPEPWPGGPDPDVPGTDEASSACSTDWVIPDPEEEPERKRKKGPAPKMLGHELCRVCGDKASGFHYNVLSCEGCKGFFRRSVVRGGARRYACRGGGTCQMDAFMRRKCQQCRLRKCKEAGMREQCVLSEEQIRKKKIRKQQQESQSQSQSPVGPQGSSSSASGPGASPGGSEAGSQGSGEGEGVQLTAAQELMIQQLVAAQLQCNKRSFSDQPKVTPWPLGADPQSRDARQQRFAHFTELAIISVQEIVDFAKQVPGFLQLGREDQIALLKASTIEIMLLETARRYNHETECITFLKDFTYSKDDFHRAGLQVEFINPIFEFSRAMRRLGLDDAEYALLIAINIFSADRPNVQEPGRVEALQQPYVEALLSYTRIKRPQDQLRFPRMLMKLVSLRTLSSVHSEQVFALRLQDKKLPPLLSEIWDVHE

With `CCOc1nc(NC)nc(NC(=O)NS(=O)(=O)c2ccccc2C(=O)OC)n1`, the call in assay [1], in assay [2], in assay [3], in [4], in assay [5] and in assay [6] was inactive. Moreover, the outcome in assay [7], in assay [8], in [9], in [10] and in [11] was inactive.
For `CCCN(CCOc1c(Cl)cc(Cl)cc1Cl)C(=O)n1ccnc1`, the result in assay [12], in assay [1], in [3], in [4], in assay [13] and in assay [14] was inactive. The compound was called inactive in [15], in assay [16], in assay [5], in assay [6], in assay [17] and in assay [18]. The compound was called inactive in assay [7], in assay [8], in assay [9], in [10] and in [11]. Further, the values for the AC50 in assay [18] and in [7] were 4.52 µM (active) and 11.1 µM (active), respectively.
For the compound `CC(C)N(C(=O)COc1nnc(C(F)(F)F)s1)c1ccc(F)cc1`, the outcome in assay [1], in assay [19], in assay [4], in assay [16], in assay [5] and in [6] was inactive. In addition, the outcome in assay [8], in assay [9], in assay [10] and in [11] was inactive. The AC50 is 20.7 µM (active) in [18] and 17.2 µM (active) in [7].
Regarding `COc1cc(OC)nc(NC(=O)NS(=O)(=O)c2cc(NC=O)ccc2C(=O)N(C)C)n1`, the outcome in assay [3], in assay [4], in [13], in assay [16], in assay [5] and in assay [6] was inactive. Further, the compound was classed as inactive in assay [20], in assay [18], in assay [7], in [8], in assay [9] and in [10]. The result in [11] was inactive.
In the case of `CN1CSC(=S)N(C)C1`, the call in [2], in assay [19], in assay [4], in assay [14], in [15] and in assay [16] was inactive. Further, the result in assay [5], in assay [6], in assay [20], in assay [8], in assay [9] and in [10] was inactive. Also, the AC50 in [17] is 69.1 µM (active); in assay [7] it was 24.6 µM (active); in assay [11], 21.5 µM (active).
With `CNC(=O)CSP(=S)(OC)OC`, the result in assay [19], in [4], in assay [13], in assay [14], in assay [15] and in [16] was inactive. Further, the compound was called inactive in [5], in assay [6], in [17], in [18], in [7] and in [9]. In addition, the outcome in assay [10] and in assay [11] was inactive.
As for `CNC(=O)/C=C(\C)OP(=O)(OC)OC`, the compound was called inactive in assay [2], in [3], in assay [4], in [13], in assay [14] and in assay [15]. Also, the outcome in assay [5], in [6], in assay [18], in assay [7], in [9] and in [10] was inactive. The result in [11] was inactive.

The values above are taken from PubChem BioAssay (EPA / NIEHS).
